The values below come from article PMC4336329 (PLoS ONE, 2015).

Molecules are shown by their SMILES. About 14,000 (4.5%) of roughly 310,000 compounds showed an effect of 50% or more. Effects have a minus sign here. The list comes from a sample in which strong results are over-represented; it also holds similar structures and randomly drawn compounds.
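Further: peak tail current of the secondary pulse compared with the same well before compound.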

For this assay, the target named is human ether-à-go-go-related gene (hERG) potassium channel (human, UniProt Q12809). Kind of assay: primary screen, population patch clamp on CHO cells stably expressing hERG; higher = less effect of the substance.
Chain of human ether-à-go-go-related gene (hERG) potassium channel (Q12809 whole entry, looked up): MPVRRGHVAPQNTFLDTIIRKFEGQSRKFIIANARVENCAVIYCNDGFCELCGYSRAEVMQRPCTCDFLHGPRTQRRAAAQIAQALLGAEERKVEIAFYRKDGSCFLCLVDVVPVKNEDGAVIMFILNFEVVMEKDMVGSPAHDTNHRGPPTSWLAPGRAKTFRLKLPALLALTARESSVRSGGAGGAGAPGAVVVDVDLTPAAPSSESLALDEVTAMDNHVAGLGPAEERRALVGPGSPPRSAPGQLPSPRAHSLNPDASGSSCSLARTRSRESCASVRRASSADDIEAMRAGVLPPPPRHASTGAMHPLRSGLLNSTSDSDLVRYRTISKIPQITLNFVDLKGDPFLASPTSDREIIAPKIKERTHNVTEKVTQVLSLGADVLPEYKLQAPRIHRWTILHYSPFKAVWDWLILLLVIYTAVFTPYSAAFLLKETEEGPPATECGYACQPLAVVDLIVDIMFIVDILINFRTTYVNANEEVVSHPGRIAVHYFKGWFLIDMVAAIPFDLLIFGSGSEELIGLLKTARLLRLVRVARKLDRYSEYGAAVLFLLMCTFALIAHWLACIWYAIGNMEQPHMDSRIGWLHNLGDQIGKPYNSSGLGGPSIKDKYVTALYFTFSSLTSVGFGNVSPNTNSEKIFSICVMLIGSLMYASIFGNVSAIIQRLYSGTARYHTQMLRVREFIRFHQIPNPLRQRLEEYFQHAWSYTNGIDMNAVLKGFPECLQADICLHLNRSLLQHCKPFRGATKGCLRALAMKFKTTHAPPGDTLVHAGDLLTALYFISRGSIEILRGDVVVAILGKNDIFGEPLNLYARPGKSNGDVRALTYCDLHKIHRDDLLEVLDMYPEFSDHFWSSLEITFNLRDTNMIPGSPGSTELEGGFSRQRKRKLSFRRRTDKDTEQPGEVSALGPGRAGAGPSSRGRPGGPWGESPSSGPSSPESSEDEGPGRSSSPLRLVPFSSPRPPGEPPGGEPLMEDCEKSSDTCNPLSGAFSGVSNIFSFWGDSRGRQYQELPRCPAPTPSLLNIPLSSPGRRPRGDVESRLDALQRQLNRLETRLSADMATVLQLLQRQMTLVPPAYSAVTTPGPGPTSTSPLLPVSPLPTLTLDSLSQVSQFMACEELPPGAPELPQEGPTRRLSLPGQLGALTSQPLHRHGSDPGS
Take `CC(OC(=O)COc1ccccc1Cc1ccccc1)C(=O)N(C)c1ccccc1` (stereo not drawn): the “hERG current change (%, negative = inhibition) at 10uM” value is -0.572%.
To `CCCC(=O)N1CCN(C2=NS(=O)(=O)c3ccccc32)CC1` belongs -3%; to `CCOc1ccc2nc(NC(=O)CSc3nnc(-c4ccncc4)n3CC3CCCO3)sc2c1` (stereo not drawn), 3.71%; to `O=C(NCCN1CCOCC1)c1cc(-c2ccc(Cl)s2)nc2ccccc12`, -5.22%.
To `CCC(=O)NNc1ncnc2ccccc12` belongs 9.38%; to `Cn1c(SCCOc2ccc(Cl)cc2)nnc1-c1ccncc1`, -56.3%; to `CC(C)CN(CCCNC(=O)CN1C(=O)COc2ccc(S(=O)(=O)N3CCC(C)CC3)cc21)CC(C)C`, -2.94%.
To `CCOc1ccc(C(=O)NCC(=O)N2CC=C(c3ccccc3)CC2)cc1OCC` belongs -62.9%; to `CCCCNC(=O)NS(=O)(=O)c1cnccc1Sc1ccc(Cl)cc1`, 12.1%; to `COc1ccc2cc(C#N)c(N3CCN(C(=O)c4ccccc4C)CC3)nc2c1`, -18.9%.
Consider `O=C(/C=C/c1ccccc1)NC(=S)NNC(=O)Cc1cccs1`, for which the “hERG current change (%, negative = inhibition) at 10uM” value is 22.5%.
`COc1ccc2c(CC(=O)NC(Cc3ccc(Cl)cc3)C(=O)O)cc(=O)oc2c1C` (stereo not drawn): the “hERG current change (%, negative = inhibition) at 10uM” value is reported as 3.13%.
As for `Cc1cc(N2CCN(c3ccccn3)CC2)n2cc(-c3ccccc3)nc2n1`, the figure is -72.3%; as for `O=C1c2ccccc2N(Cc2ccc(Cl)cc2)C2=NCCN12`, -13.5%; as for `O=C(NCCN1CCOCC1)c1cccc(S(=O)(=O)N(Cc2ccccc2)c2ccccc2)c1`, -19.3%.
To `Cc1cc2oc(=O)cc(CN3CCCCC3C)c2cc1Cl` (stereo not drawn) belongs -0.834%; to `O=c1[nH]c2ccc(Cl)cc2c(O)c1Cc1ccccc1`, 12.6%.
For the molecule `CC(=O)OC(C)C(=O)NS(=O)(=O)c1ccc(C)cc1` (stereo not drawn), the “hERG current change (%, negative = inhibition) at 10uM” value turned out to be 12.3%.
On to `Cc1[nH]n(-c2ccc([N+](=O)[O-])cc2)c(=O)c1C=NCCc1c(C)[nH]c2ccccc12`, for which the “hERG current change (%, negative = inhibition) at 10uM” value was 1.38%.
To `COc1ccc2nc(C)c3c(c2c1)OC(C(C)(Cl)Br)C3` (stereo not drawn) belongs -34%; to `CCc1ccc(CN(C)C(=O)C2CCC(=O)N(Cc3cccc(OC)c3)C2)nc1` (stereo not drawn), -18.8%.
For `Cc1ccc(N/C=C/C(=O)C(C)(C)C)c(O)c1`, the “hERG current change (%, negative = inhibition) at 10uM” value is recorded as -5.33%.
On to `Cc1ccc(NC(=O)NCC2CCN(Cc3cc(C)ccc3Cl)CC2)c(C)c1`, for which the “hERG current change (%, negative = inhibition) at 10uM” value is listed as -58.3%.
As for `COc1ccc2nc(NC(=O)Cn3cnc4ccccc4c3=O)sc2c1`, the figure is -4.49%; as for `CCN(Cc1ccccc1)C(=O)COC(=O)c1c(C)nsc1NC`, -6.97%.
As for `Cc1[nH]n(-c2ccccc2)c(=O)c1CCO`, the figure is 13.7%.
As for `CCN(CC(=O)NCc1ccc(Cl)cc1)C(=O)CSc1cccc(C(F)(F)F)c1`, the figure is -23.3%.
Consider `COc1cc(C2N(c3ccccc3)CCN2c2ccccc2)ccc1OC(C)=O`, for which the “hERG current change (%, negative = inhibition) at 10uM” value was found to be -1.36%.
As for `CC1CCN(C(=O)CSc2ccc(-c3ccccc3)nn2)CC1`, the figure is -11.8%; as for `Cc1cc(C)cc(C(=O)NCCn2cc(SCC(=O)N3CCOCC3)c3ccccc32)c1`, -9.88%; as for `CC(Sc1ccc(Cl)cc1)C(=O)Nc1ccc(S(=O)(=O)N2CCOCC2)cc1` (stereo not drawn), -22.7%.
To `CC(=O)NCC1CCCN(Cc2cn(-c3ccccc3)nc2-c2ccc3c(c2)OCO3)C1` (stereo not drawn) belongs -45.9%; to `Cc1ccc(-c2cc(C(=O)N/N=C/c3ccc(F)cc3)n[nH]2)o1`, 4.98%.
In the case of `Br.CCN(CC)CCn1c(=N)n(CC(=O)c2ccc(Br)s2)c2ccccc21`, the “hERG current change (%, negative = inhibition) at 10uM” value is given as -76.9%.
On to `CCOc1ccc(C(=O)CN2CCN(S(=O)(=O)c3ccc(OC)cc3)CC2)cc1`, for which the “hERG current change (%, negative = inhibition) at 10uM” value is -61.7%.
To `OCC(Cc1ccccc1)Nc1c2ccccc2nc2ccccc12` (stereo not drawn) belongs -71.2%; to `CCn1cc(C(=O)N2CCN(c3cccc(C)c3C)CC2)c(=O)c2ccc(C)nc21`, -12.9%.
To `CCC1(c2ccccc2)NC(=O)N(CC(=O)NC2(C#N)CCCCC2)C1=O` (stereo not drawn) belongs 2.94%; to `CC12CC3CC(C)(C1)CC(C(=O)NCc1cccnc1)(C3)C2`, -11.6%; to `O=C(CCS(=O)(=O)c1cccc2nonc12)Nc1cccc2c1CCCC2`, 4.5%.
Turning to `COc1ccc(NC(=O)c2ccc(COc3ccccc3)o2)c(OC)c1`, the “hERG current change (%, negative = inhibition) at 10uM” value is recorded as -7.06%.
Turning to `O=C(O)COCC(=O)NCc1csc2ccccc12`, the “hERG current change (%, negative = inhibition) at 10uM” value is 2.75%.
As for `CCOCCn1c(CN2CCN(C)CC2)nc2c1c(=O)n(C)c(=O)n2C`, the figure is 3.97%.
To `COc1ccc(CNC(=O)CN(Cc2ccccc2)C(=O)CCC(=O)Nc2ccccn2)cc1` belongs -55.9%.
As to `CC(C)(C)n1nnnc1C(c1ccc2ncccc2c1)N1CCSCC1` (stereo not drawn), the “hERG current change (%, negative = inhibition) at 10uM” value is given as -18.1%.
To `O=C(c1ccc(CN2CCOCC2)cc1)N1CCN(c2ccccc2)CC1` belongs 3.02%; to `O=C(OCCOCCN=C1NS(=O)(=O)c2ccccc21)C1CC(=O)N(c2ccccc2)C1` (stereo not drawn), 13.1%; to `CCc1ccc(C(=O)COC(=O)c2cnccn2)cc1`, 0.242%.
Regarding `Cc1ccc(OCC(=O)N2N=C(c3ccc(Cl)cc3)CC2c2ccco2)c([N+](=O)[O-])n1` (stereo not drawn), the “hERG current change (%, negative = inhibition) at 10uM” value was -63.3%.
As for `COc1ccc(C)cc1Nc1n[n+](-c2ccccc2)c(-c2ccc(C(=O)O)cc2)s1.[Cl-]`, the figure is 18%; as for `Cc1cccc(-c2nc3ccccc3c(=O)n2NC(=O)/C=C/c2ccc([N+](=O)[O-])cc2)c1`, -60.7%.
As for `CSc1cccc(NC(=O)CN(C)S(=O)(=O)c2ccc(C)cc2)c1`, the figure is -32.8%; as for `CNC(=S)Nc1cc(C(=O)N2CCCC2)ccc1N1CCCC1`, 28.1%.
To `CCc1ccc(-c2cc3c(=O)n(CC(=O)NCCCN4CCC(Cc5ccccc5)CC4)nc(C)n3n2)cc1` belongs 2.48%; to `O=C(CSc1nc2ccc(N3CCOCC3)cc2c(=O)n1CCc1ccccc1)NCC1CCCO1` (stereo not drawn), -47%.
Regarding `COc1ccc(C(CNC(=O)COc2ccccc2)N2CCCCC2)cc1` (stereo not drawn), the “hERG current change (%, negative = inhibition) at 10uM” value worked out at -29.3%.
To `CN(C)C=O.O=C(Nc1cccc(S(=O)(=O)NC2=NCCCCC2)c1)c1cc(-c2ccco2)nc2ccccc12` belongs 19.7%.
Take `COc1ccccc1N1CCN(C2CCCN(Cc3cccc(O)c3)C2)CC1` (stereo not drawn): the “hERG current change (%, negative = inhibition) at 10uM” value is recorded as -9.65%.
As for `COc1cc(NC(=O)c2ccc(N)nc2)cc(C(=O)Nc2cccc(C(F)(F)F)c2)c1`, the figure is -5.66%; as for `O=C(NCC1CC1)c1onc(CSc2ccc(F)cc2)c1C(=O)NCC1CC1`, -51.6%.
As for `Cc1ccc(C(=O)N(C)CCOc2ccccc2)cc1S(=O)(=O)N1CCCCC1`, the figure is -51.4%; as for `CCOc1ccc(CC2NCCc3cc(OCC)c(OCC)cc32)cc1OCC` (stereo not drawn), -13.3%; as for `COc1ccc(NC(=O)c2ccc(-c3ccc(-c4noc(C)n4)cc3C)cc2)cc1N1CCN(C)CC1.Cl`, -76%.
